# Sampled rows, rich in hits. Any-hit rate of the full collection: about 19%.
# TGFb inhibitor: inhibitors of TGF-b signaling; actives 1.2% (n = 410,000); Potency, µM (doses to about 46.1 µM), for inactives: at the top dose activity, negative = inhibition, actives largely listed as inhibitors; AID 588855; HepG2 CAGA-GFP TGF-b/SMAD3 reporter, GFP fluorescence, 18 h; TGF-beta stimulated, 500 pg/mL final; further: potency means the concentration at half of the fitted maximal effect; on the % scale 0 is the no-effect control and ±100 the full control effect; nearly all actives have a fitted effect of over 65% in size
#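 Cell-based qHTS in HEPG2 carrying a CAGA-GFP Smad reporter; compounds added before 500 pg/mL final TGF-beta, 18 h incubation at 37 degrees C, GFP fluorescence quantified per cell by imaging cytometry.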
# IL1B secr inh: inhibitors of inflammasome signaling (IL-1 beta secretion). THP-1 LPS/ATP IL-1B secretion, AlphaLISA, 16 h; stronger effect = lower value. activity change, % at 57.5 µM. actives 4.7% (n = 360,000); in the data active means activity change below about -50%; inconclusive means mostly about -30% to -49%; further: on the % scale 0 is the no-effect control and ±100 the full control effect
#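 THP-1 cells pretreated 1 hr with compounds (up to 57.5 uM final), then stimulated with LPS (250 ng/mL final) plus ATP (1.25 mM final); secreted IL-1B measured by AlphaLISA after 16 hr, decreased signal indicating inhibition.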
# DT40 TDP1 no CPT: qHTS for Inhibitors of human tyrosyl-DNA phosphodiesterase 1 (TDP1): qHTS in cells in absence of CPT. DT40 Tdp1-/- hTDP1 cells, no CPT, ATP luminescence, 48 h. Potency, µM (series often up to 46.2 µM), for inactives: top-dose activity change, negative = growth inhibition, actives largely listed as inhibitors. actives 15% (n = 420,000). AID 686978, 2013; further: potency means the concentration at half of the fitted maximal effect; on the % scale 0 is the no-effect control and ±100 the full control effect; nearly all actives have a fitted effect of over 55% in size
#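 No-CPT arm: Tdp1-/-;hTDP1 DT40 cells (400/well) plus compounds, incubated ≥48 hr at 37 °C. Readout CellTiter-Glo luminescence.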
# ASM inhibitor: inhibitors of human secretory acid sphingomyelinase; placental ASM, HMU-PC fluorogenic substrate, 60 min; Potency, µM (top dose mostly 57.5 µM), for inactives: at the highest dose activity change, negative = inhibition, most hits filed as inhibitors; actives 0.006% (n = 340,000); P17405; further: potency means the concentration at half of the fitted maximal effect
# Target sequence (P17405 47-631 limits assumed): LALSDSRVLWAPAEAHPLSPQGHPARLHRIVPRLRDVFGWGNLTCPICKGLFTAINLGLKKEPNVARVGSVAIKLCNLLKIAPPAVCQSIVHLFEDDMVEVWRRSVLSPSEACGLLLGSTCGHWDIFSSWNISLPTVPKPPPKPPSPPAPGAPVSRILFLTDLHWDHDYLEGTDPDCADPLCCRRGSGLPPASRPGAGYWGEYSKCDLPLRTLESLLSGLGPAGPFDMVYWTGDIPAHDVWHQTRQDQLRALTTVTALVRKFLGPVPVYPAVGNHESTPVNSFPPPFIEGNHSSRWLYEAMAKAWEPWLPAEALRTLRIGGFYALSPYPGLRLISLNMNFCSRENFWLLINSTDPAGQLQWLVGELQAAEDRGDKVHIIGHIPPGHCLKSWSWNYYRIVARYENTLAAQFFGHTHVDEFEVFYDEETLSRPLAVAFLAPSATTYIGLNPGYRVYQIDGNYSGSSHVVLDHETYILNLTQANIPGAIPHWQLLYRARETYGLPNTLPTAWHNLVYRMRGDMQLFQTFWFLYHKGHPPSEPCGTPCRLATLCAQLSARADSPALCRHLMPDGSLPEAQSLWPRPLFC
#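 Steps: dispense placental human ASM, pin compound, wait 10 min at room temperature, add HMU-PC0 substrate at 9 uM final, incubate 60 min at 37 °C, add stop solution raising pH to 10, read fluorescence.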
# HepG2 tox: counter-screen for TGF-b inhibitors: cytotoxicity in HepG2 cells | Potency, µM (top dose mostly 46.1 µM), for the others: top-dose activity change, negative = cytotoxicity, actives largely listed as cytotoxic | AID 588856 | HepG2 CAGA-GFP viability, ATP luminescence, 18 h | actives 0.76% (n = 410,000); further: potency means the concentration at half of the fitted maximal effect
#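 CellTiter-Glo luminescence gave cytotoxicity after 18 hours at 37 degrees C. The cells were HepG2 CAGA-GFP in 1% FBS DMEM, stimulated with 500 pg/mL TGF-beta after compound addition. %Activity was normalised to no-cell wells (complete cell-killing) and DMSO (no toxicity), and curves were fitted and classified.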
# TDP1 cell CPT: DT40-hTDP1 cell growth loss with CPT; AID 686979; Potency, µM (doses to about 46.2 µM), without a hit: top-dose activity change, negative = growth inhibition, hits mostly inhibitors; actives 12% (n = 420,000); chicken DT40 Tdp1-/-;hTDP1 cells + 20 nM CPT, ATP luminescence, 48 h; further: potency means the concentration at half of the fitted maximal effect; on the % scale 0 is the no-effect control and ±100 the full control effect; nearly all actives have a fitted effect of over 55% in size
#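 Chicken DT40 Tdp1-/- cells stably complemented with human TDP1 were seeded at 400 cells/well in medium containing 20 nM camptothecin, exposed to pin-transferred compounds, and grown at 37 °C for at least 48 hr. Viability was read as ATP luminescence.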
# An asterisk follows results filed as active; i = inactive; ? = inconclusive; . = no result shown. Unless noted, the call rests on the fitted dose curve; in most records, active means well fitted curve in the direction sought with a large enough effect; inconclusive means small, poorly fitted or top-dose-only effect, or another doubt; inactive means no such curve, though single readings can be large; an effect the other way counts as inactive or inconclusive.
SMILES,TGFb inhibitor,IL1B secr inh,DT40 TDP1 no CPT,ASM inhibitor,HepG2 tox,TDP1 cell CPT
COCCN=c1scc(-c2cccs2)n1/N=C(\C)c1ccco1,-20%,?,?,-4%,-23%,?
C=CC[C@@H](CC(=O)N(CCO)Cc1ccccc1)C(=O)N[C@@H](COC(=O)[C@@H](CC=C)CC(=O)OC(C)(C)C)Cc1c[nH]c2ccccc12,?,-62*,21µM*,-2%,-38%,26µM*
COc1cc(C2NC(=O)NC(O)(C(F)(F)F)C2C(C)=O)cc(OC)c1OC (stereo unspecified),-8%,0,-30%,1%,0%,-17%
COc1cccc(CC2(CO)CCN(Cc3ccc4cccc(F)c4n3)CC2)c1,-5%,-71*,?,1%,-28%,-19%
C[C@H](O)[C@@H]1C(=O)N2CCc3ccc(-c4ccccc4)cc3[C@@H]2C[C@@H]1N(C)C(=O)c1ccco1,1%,9,15µM*,.,-10%,?
Cc1[nH]c2ccccc2c1C1(O)C(=O)N(C(C)C)c2ccccc21 (stereo unspecified),-4%,33,-5%,2%,-3%,-7%
COc1ccc2c(=O)c(-c3ccccc3C)c(C)oc2c1,4%,-23,13µM*,2%,-33%,?
O=C(NC(=S)N1CCCC(C(F)(F)F)C1)c1ccc(F)cc1 (stereo unspecified),8%,-23,23µM*,3%,-4%,18µM*
O=C(CN1CCC(NC(=O)Nc2ccc(F)cc2)CC1)Nc1ccccc1[N+](=O)[O-],-22%,15,21µM*,1%,-9%,?
CC(O)(c1ccc(F)c(F)c1)c1nc(-c2cccc(F)c2)cs1 (stereo unspecified),?,20,?,.,-24%,?
CCN(CC)CCC(c1ccc(N(C)C)cc1)c1c(OC)cc(OC)c2ccc(=O)oc12 (stereo unspecified),-4%,-2,13µM*,12%,-2%,10µM*
O=C(Nc1ccc(Br)cn1)c1cccc2c1-c1ccccc1C2=O,-14%,43,3.3µM*,-1%,-38%,4.1µM*
CC(CNC(=O)CCc1nnc(CCC2CCCCC2)o1)c1ccccc1 (stereo unspecified),1%,-16,?,-2%,-10%,-4%
Cc1cc(-c2ccc(C)c(S(=O)(=O)NCCCN3CCCCCC3)c2)on1,1%,-51*,-28%,13%,-10%,-24%
N=c1oc2ccc(Br)cc2cc1C(=O)NC1CCCCCC1,5%,-23,9.2µM*,0%,5%,16µM*
Cc1nnc(N2CCC(C(=O)NC3CCCCC3)CC2)c2nn(-c3ccc(Cl)cc3)c(C)c12,-15%,.,-6%,.,-1%,-8%
COCCCn1c(SC(C)C(=O)Nc2c(C)n(C)n(-c3ccccc3)c2=O)n[nH]c1=O (stereo unspecified),-1%,10,13%,0%,-1%,10%
Clc1ccc(Cn2cnc3ccccc32)cc1,-27%,-26,?,-1%,-6%,?
CC(C(=O)OCC(=O)NC1CCCCC1)N1C(=O)c2ccccc2C1=O (stereo unspecified),-17%,7,-1%,0%,-34%,-2%
COc1ccc(C(=O)CCc2nc3ccccc3s2)cc1,0%,6,-2%,6%,-1%,-9%
CC(CN)(NS(=O)(=O)c1ccccc1)c1ccccc1 (stereo unspecified),1%,5,-1%,10%,0%,?
COc1ccc(NC(=O)c2ccc3nc(CCc4ccccc4)oc3c2)cc1,8%,.,?,.,0%,?
CC(C)NS(=O)(=O)c1cc(C(F)(F)F)ccc1/C=C/C(=O)O,-15%,.,?,.,3%,?

# Screens: PubChem, National Center for Advancing Translational Sciences (NCATS)
